In PubChem BioAssay (EPA / NIEHS):
Active and inactive are the calls of the source. Rule for the calls: active = hit-call score of the fitted dose curve at least 0.9, where 1 is the maximum; inactive = score below 0.9.

Assay: CCTE_Simmons_MITO_max_resp_rate: CCTE's HepG2 Seahorse XF Respirometric Screening Assay at Maximal Respiratory State [uncoupled], Simmons Lab (AID 2284002)
Settings: actives raise or lower the signal
Experimental: CCTE_Simmons_MITO is cell-based, respirometric assay using HepG2 cells and a Seahorse XF Analyzer to measure oxygen consumption rates over four temporal phases spanning a total of 72 minutes: pre-injection (pre-treatment), basal (following test compound injection), maximal (following FCCP uncoupler injection), and inhibited (following rotenone/antimycin A injection)CCTE_Simmons_MITO_max_resp_rate is one of 4 assay components calculated from the CCTE_Simmons_MITO assay. It is designed to make measurements of maximal respiration using a form of respirometric reporter, as detected with […] signals by Seahorse XF96 technology. Data from the assay component CCTE_Simmons_MITO_max_resp_rate was analyzed at the endpoint, CCTE_Simmons_MITO_max_resp_rate_OCR, with bidirectional fitting relative to DMSO as the negative control and baseline of activity. Using a type of respirometric reporter, measures of maximal respiration for gain or loss-of-signal activity can be used to understand cellular oxygen consumption as it relates to cellular respiration. To generalize the intended target to other relatable targets, this assay endpoint is annotated to the mitochondria intended target family, where the subfamily is respiration.
Test chemicals were administered as a titrated series of 7 concentrations from 125 nM up to 100 uM [final] prior to kinetic endpoint detection at 6 minute intervals [3 min mix followed by 3 minutes measure] for 72 minutes. Three biological replicates of technical singles were run for every chemical concentration tested. Dimethylsulfoxide [DMSO] was used as the vehicle control. The electron transport chain inhibitor fenpyroximate was used as the positive control for decreased basal respiration and was administered as a titrated series of 6 concentrations from 250 nM up to 2.75 uM [final] with technical triplicates for the top concentration only. The uncoupler 2,4-dintirophenol was used as the positive control for increased basal respiration and was administered as a titrated series of 6 concentrations from 938 nM up to 40 uM [final] with technical triplicates for the top concentration only. A Seahorse XF Analzyer is required to measure the response.

Compound	outcome	AC50
CC(C)N(Cc1ccccc1)C(=O)C(C)(C)C	inactive	–
CCC(C)c1ccc(O)cc1 (configuration not stated)	inactive	–
CCOC(=O)[C@]1(c2ccccc2)Oc2ccccc2[C@@H]1N	–	31.3 µM (active)
COc1cc(C=O)cc2c1[C@H](COC(N)=O)[C@]1(OC(C)=O)ON2C[C@H]2[C@@H]1N2C(C)=O	inactive	–
C[C@]12C=CC3=C4CCC(=O)C=C4CC[C@H]3[C@@H]1CC[C@@H]2O	inactive	–
CCCCCCCCn1sccc1=O	–	52 µM (active)
CC(C)(C)C(O)(CCc1ccc(Cl)cc1)Cn1cncn1 (configuration not stated)	–	33.4 µM (active)
CC(C)COC(=O)c1ccccc1C(=O)OCC(C)C	–	50 µM (active)
Cc1cc(N=Nc2ccccc2C)ccc1N	–	36.4 µM (active)
[Cl-].[Cl-].[Hg+2]	–	50 µM (active)
CCC[CH2][Sn]([Cl])([CH2]CCC)[CH2]CCC	–	3.2 µM (active)
Nc1ccc(N=Nc2ccccc2)cc1	inactive	–
